Data taken from PubChem BioAssay (NCATS).
Records with an inconclusive call do not appear. Activity calls are given as the source filed them. Calls follow the shape of the dose curve; as a rule, active = well fitted curve in the direction sought with a large enough effect; inconclusive = small, poorly fitted or top-dose-only effect, or another doubt; inactive = no such curve, though single readings can be large; an effect the other way counts as inactive or inconclusive. Where a SMILES comes first, the peptide text is derived from it. The star is where a group is joined. βNA = c1ccc2cc(N*)ccc2c1; Cbz = O=C(OCc1ccccc1)*

How the values were obtained:
HACAT = assay: qHTS assay to identify novel small-molecules to repurpose for Merkel cell carcinoma treatment (AID 1296009); conditions: MCC and control cell lines, CellTiter-Glo viability, 72 h; at 44.8 µM (top of the series) unless noted; also: nearly all actives have a fitted effect of over 60% in size
Method in brief: (§1)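 Dose-response viability screen; 72 hr exposure at 37 degree celsius; CellTiter-Glo added, 10 min room temperature, luminescence read; RLUs scaled between no-cell and DMSO wells.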

NIH3T3 = assay: as above; conditions: MCC and control cell lines, CellTiter-Glo viability, 72 h; at 44.8 µM (top of the series) unless noted
Method in brief: as §1

C33A = assay: Primary qHTS to identify gynecologic anti-cancer compounds using libraries of approved drugs and bioactive compounds (AID 1345084); conditions: Gynecologic cancer cell panel viability, ATPlite luminescence, 48 h; series mostly up to 57.5 µM; also: % is scaled to controls: 0 for no effect and ±100 for the full control effect; nearly all actives have a fitted effect of over 55% in size
Method in brief: (§2)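 Five-concentration response, 48 h; readout is ATP-driven luciferase luminescence.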

CAOV3 = assay: as above; conditions: Gynecologic cancer cell panel viability, ATPlite luminescence, 48 h; series mostly up to 57.5 µM
Method in brief: as §2

CASKI = assay: as above; conditions: Gynecologic cancer cell panel viability, ATPlite luminescence, 48 h; series mostly up to 57.5 µM
Method in brief: as §2

Es-2 = assay: as above; conditions: Gynecologic cancer cell panel viability, ATPlite luminescence, 48 h; series mostly up to 57.5 µM
Method in brief: as §2

HeLa = assay: as above; conditions: Gynecologic cancer cell panel viability, ATPlite luminescence, 48 h; series mostly up to 57.5 µM
Method in brief: as §2

Hek293T = assay: as above; conditions: Gynecologic cancer cell panel viability, ATPlite luminescence, 48 h, control line for the selectivity index; series mostly up to 57.5 µM
Method in brief: as §2

JEG-3 = assay: as above; conditions: Gynecologic cancer cell panel viability, ATPlite luminescence, 48 h; series mostly up to 57.5 µM
Method in brief: as §2

C[C@@H](NC(=O)c1cc(C(=O)N[C@@H](Cc2ccccc2)[C@H](O)CNC2CC2)cc(N(C)S(C)(=O)=O)c1)c1ccccc1
inactive: outcome (HACAT) | outcome (NIH3T3) | Potency (C33A) | Potency (CAOV3) | outcome (CASKI) | Potency (Es-2) | Potency (HeLa) | Potency (Hek293T) | Potency (JEG-3)

COC(=O)C1(O)C(OC(C)=O)CCC2C3(CC(c4ccoc4)OC3=O)C(C)=CCC21C(=O)OC (stereo not given)
inactive: outcome (HACAT) inactive [at 17.4 µM] | outcome (NIH3T3) inactive [at 17.4 µM] | Potency (C33A) | Potency (CAOV3) | outcome (CASKI) | Potency (Es-2) | Potency (HeLa) | Potency (Hek293T) | Potency (JEG-3)

CC1CCC2(C(=O)O)CCC3(C)C(=CCC4C5(C)CCC(O)C(C)(C(=O)O)C5CCC43C)C2C1(C)O (stereo not given)
inactive: outcome (HACAT) inactive [at 17.4 µM] | outcome (NIH3T3) inactive [at 17.4 µM] | Potency (C33A) | Potency (CAOV3) | outcome (CASKI) | Potency (Es-2) | Potency (HeLa) | Potency (Hek293T) | Potency (JEG-3)

CC1=C[C@@H]2[C@H]3[C@@H]4O[C@@](C)(CC[C@H]4O)[C@H]3CC(=O)[C@]23C(=O)N[C@@H](CC(C)C)[C@@H]3[C@@H]1C
inactive: outcome (HACAT) | outcome (NIH3T3) | Potency (C33A) | Potency (CAOV3) | outcome (CASKI) | Potency (Es-2) | Potency (HeLa) | Potency (Hek293T) | Potency (JEG-3)

CSCC1OC(n2cnc3c(=O)[nH]cnc32)C(O)C1O (stereo not given)
inactive: outcome (HACAT) | outcome (NIH3T3) | Potency (C33A) | Potency (CAOV3) | outcome (CASKI) | Potency (Es-2) | Potency (HeLa) | Potency (Hek293T) | Potency (JEG-3)

C=C1[C@H]2CCC3[C@]4(C)CCC[C@@](C)(C(=O)O)C4CC[C@]3(C2)[C@H]1OC(C)=O (stereo not given in full)
inactive: outcome (HACAT) | outcome (NIH3T3) | Potency (C33A) | Potency (CAOV3) | outcome (CASKI) | Potency (Es-2) | Potency (HeLa) | Potency (Hek293T) | Potency (JEG-3)

C=C1C(O)C(OC(=O)c2ccccc2)C2C(C)(C(=O)O)CCCC2(C)C1CC/C(C)=C\CO (stereo not given)
inactive: outcome (HACAT) inactive [at 17.4 µM] | outcome (NIH3T3) inactive [at 17.4 µM] | Potency (C33A) | Potency (CAOV3) | outcome (CASKI) | Potency (Es-2) | Potency (HeLa) | Potency (Hek293T) | Potency (JEG-3)

C[C@@H]1C[C@@H](O)[C@@]2(CO)C(CO)=CCC[C@@H]2[C@@]12C[C@@H](c1ccoc1)OC2=O
inactive: outcome (HACAT) | outcome (NIH3T3) | Potency (C33A) | Potency (CAOV3) | outcome (CASKI) | Potency (Es-2) | Potency (HeLa) | Potency (Hek293T) | Potency (JEG-3)

CC(C)CC(NC(=O)OCc1ccccc1)C(=O)NC(CC(C)C)C(=O)NC(CCC(=O)O)C(=O)Nc1ccc2ccccc2c1 (stereo not drawn) (Cbz-Leu-Leu-Glu-βNA; configuration not given here)
inactive: outcome (HACAT) | outcome (NIH3T3) | Potency (C33A) | Potency (CAOV3) | outcome (CASKI) | Potency (Es-2) | Potency (HeLa) | Potency (Hek293T) | Potency (JEG-3)

CC(=O)O[C@@H]1[C@H](O[C@@H]2O[C@H](CO)[C@@H](O)[C@H](O)[C@H]2O)[C@@H](O[C@@H]2O[C@@H](C)[C@H](O)[C@@H](O[C@@H]3O[C@H](CO)[C@@H](O)[C@H](O)[C@H]3O)[C@H]2O)[C@H](OC(=O)[C@]23CCC(C)(C)C[C@H]2C2=CCC4[C@@]5(C)C[C@H](O)[C@H](O[C@@H]6O[C@H](C(=O)O)[C@@H](O)[C@H](O)[C@H]6O)[C@@](C)(C(=O)O)C5CC[C@@]4(C)[C@]2(C)CC3)O[C@@H]1C (stereo not given in full)
inactive: outcome (HACAT) inactive [at 9.27 µM] | outcome (NIH3T3) inactive [at 9.27 µM] | activity change, negative = cytotoxicity (C33A) 2.77% [at 6.55 µM] | activity change, negative = cytotoxicity (CAOV3) -7.98% [at 6.55 µM] | activity change, negative = cytotoxicity (CASKI) -0.483% [at 6.55 µM] | activity change, negative = cytotoxicity (Es-2) -0.374% [at 6.55 µM] | activity change, negative = cytotoxicity (HeLa) 0.873% [at 6.55 µM] | activity change, negative = cytotoxicity (Hek293T) 0.423% [at 6.55 µM] | activity change, negative = cytotoxicity (JEG-3) 0.0867% [at 6.55 µM]

CC1(C)CC(NC(=O)C(=O)Nc2ccc(Cl)cc2)CC(C)(C)N1
inactive: outcome (HACAT) | outcome (NIH3T3) | Potency (C33A) | Potency (CAOV3) | outcome (CASKI) | Potency (Es-2) | Potency (HeLa) | Potency (Hek293T) | Potency (JEG-3)

CC1=CC(=O)C(=C(C)C)CC2C(C)(O)CCC12O (stereo not given)
inactive: outcome (HACAT) | outcome (NIH3T3) | Potency (C33A) | Potency (CAOV3) | outcome (CASKI) | Potency (Es-2) | Potency (HeLa) | Potency (Hek293T) | Potency (JEG-3)

COc1cc(C(=O)OC[C@H]2O[C@@H](OC(C)(C)C(=O)O)[C@H](O)[C@@H](O)[C@@H]2O)cc(OC)c1O
inactive: outcome (HACAT) inactive [at 17.4 µM] | outcome (NIH3T3) inactive [at 17.4 µM] | Potency (C33A) | Potency (CAOV3) | outcome (CASKI) | Potency (Es-2) | Potency (HeLa) | Potency (Hek293T) | Potency (JEG-3)

O=C(O)C[C@H]1CCC(=O)[C@@H]1C/C=C\CCO
inactive: outcome (HACAT) | outcome (NIH3T3) | Potency (C33A) | Potency (CAOV3) | outcome (CASKI) | Potency (Es-2) | Potency (HeLa) | Potency (Hek293T) | Potency (JEG-3)

C[C@]12CCC[C@](C)(C(=O)O)C1[C@@H](O)[C@@H](O)C13CC(CCC12)C(CO)(O[C@@H]1O[C@H](CO)[C@@H](O)[C@H](O)[C@H]1O)C3 (stereo not given in full)
inactive: outcome (HACAT) inactive [at 17.4 µM] | outcome (NIH3T3) inactive [at 17.4 µM] | Potency (C33A) | Potency (CAOV3) | outcome (CASKI) | Potency (Es-2) | Potency (HeLa) | Potency (Hek293T) | Potency (JEG-3)
